# Several values for one entry are separate records, joined by “and”; a condition that tells them apart may be missing. Identical values can stand only once. Inconclusive results are not listed. Activity calls are given as the source filed them.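 The calls were made as follows, unless noted: active = normalized viability below 100% at a tested concentration; inactive = the rest.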
# Experiments:
# [1] = viability loss in pontine glioma line – cell-based, SU-DIPG-XXV, MIPE5.0, CellTiter-Glo, qHTS, dose response (AID 1347065; cut-off not given, nearly all actives have AC50 up to about 26 µM;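 also: cells exposed to compound for 48 hours before ATP readout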); settings: CellTiter-Glo ATP luminescence
# [2] = SU-DIPG-VI glioma cell viability, MIPE4.0 library, CellTiter-Glo luminescence, qHTS (AID 1347066; cut-off not given, nearly all actives have AC50 up to about 30 µM;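 also: cells exposed to compound for 48 hours before readout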); settings: CellTiter-Glo ATP luminescence
# [3] = JHH-DIPG-1 glioma cell viability, MIPE5.0 library, CellTiter-Glo luminescence, qHTS (AID 1347067; cut-off not given, nearly all actives have AC50 up to about 26 µM;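 also: cells exposed to compound for 48 hours before readout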); settings: JHH-DIPG-1 glioma viability, CellTiter-Glo ATP luminescence
# [4] = SU-DIPG-XXV glioma cell viability, MIPE5.0 library, qHTS (AID 1347068; cut-off not given, nearly all actives have IC50 up to about 30 µM)
# [5] = sensitizers of A549 cells to miR-34 induction, primary screen, imaging, A549 dox-inducible miR-34, nuclei and caspase counts (AID 1347080;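 active = compounds whose cell count with miR-34 switched on is under 0.7 times the count with it off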); settings: A549 miR-34 inducible, Hoechst nuclei count, 48 h
# [6] = phospholipid biosynthesis inhibitors in animal cells, primary screen, cell-based, LOPAC library, screen 4 (AID 1347384; call rule not given here); settings: phospholipid biosynthesis inhibition screen, at 10 µM
# [7] = survival rescue of mitochondrial mutant cells in low glucose, primary screen, MELAS cybrids, Rieske KO mouse fibroblasts, CellTiter-Glo (AID 1508586;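 active = mean z-score across replicates of 1.96 or higher in either the MELAS or the Rieske mutant cell line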;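 also: z relative to plate mean and SD of compound and empty wells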)
# [8] = ovarian cancer cell viability with rucaparib, profiling panel, oncology-focused library, rucaparib conditional (AID 1508598); settings: patient-derived ovarian cancer cells, CellTiter-Glo viability, 144 h, stronger effect = lower value
# [9] = biological target: NAD(+) hydrolase SARM1 (Homo sapiens) (UniProt Q6SZW1); assay: SARM1 TIR NADase inhibitors, cell lysate, NAD-Glo luminescence (AID 1508614;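 active = compound whose remaining NAD level is above about 45 nM, limit read from the data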;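 also: higher remaining NAD means stronger inhibition of SARM1 NADase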); settings: SAM-TIR HEK293T lysate NADase, at 1 µM, stronger effect = higher value
# [10] = biological target: Mitogen-activated protein kinase 7 (Homo sapiens) (UniProt Q13164); assay: ERK5 transactivation activators in reporter cells, primary screen, cell-based, HTS (AID 1508626;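 active = luciferase signal above three times the same-plate solvent-only control wells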;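 also: luciferase driven by Gal4-ERK5 fusion binding five Gal4 sites before minimal TATA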); settings: HeLa Gal4-ERK5 transactivation, 18 h, at 5 µM, stronger effect = higher value
# [11] = viability rescue of complex I mutant cybrids, primary screen, cell-based, galactose medium, ATP luminescence (AID 1645843;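 active = z-score of at least 1.8 in each of two replicates, scored against plate mean and spread of sample wells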;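 also: positive z means more ATP and so rescue of galactose-driven cybrid death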); settings: complex I mutant cybrid cells, 72 h, stronger effect = higher value
# [12] = LFS_MB_P medulloblastoma growth inhibition, cell-based, chromothripsis tumors, cisplatin or BGB combos (AID 1671449; in the data active = inhibition above about 80%;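 also: cells exposed for 96 hours; 0% = vehicle DMSO and 100% = killing by high DMSO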); settings: LFS_MB_P medulloblastoma cells
# [13] = HDN33 neuroblastoma growth inhibition, cell-based, chromothripsis tumors, cisplatin or BGB combos (AID 1671450; in the data active = inhibition above about 80%;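 also: cells exposed to compound for four days; 0% = vehicle DMSO and 100% = cell killing by high DMSO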); settings: HDN33 neuroblastoma cells, stronger effect = higher value
# [14] = ICB984 medulloblastoma cell growth inhibition, synergistic combos for chromothripsis tumors, cisplatin or BGB combos (AID 1671451; call rule not given here;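 also: cells exposed for 96 hours before readout; 0% = vehicle DMSO and 100% = killing by high DMSO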); settings: ICB984 medulloblastoma cells, drug combinations, stronger effect = higher value
# [15] = LFS_MB_1R medulloblastoma cell growth inhibition, synergistic combos for chromothripsis tumors, cisplatin or BGB combos (AID 1671452; in the data active = inhibition above about 80%;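 also: cells exposed for 96 hours before readout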); settings: LFS_MB_1R medulloblastoma cells, stronger effect = higher value
# [16] = HTB85 osteosarcoma cell growth inhibition, synergistic combos for chromothripsis tumors, BGB or cisplatin IC20 combos (AID 1671453; in the data active = inhibition above about 80%;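 also: cells exposed for 96 hours before readout; 0% = vehicle DMSO and 100% = high DMSO killing control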); settings: HTB85 osteosarcoma cells, drug combinations, stronger effect = higher value
# [17] = CRL2098 osteosarcoma cell growth inhibition, synergistic combos for chromothripsis tumors, BGB or cisplatin IC20 combos (AID 1671454; in the data active = inhibition above about 80%;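 also: cells exposed for 96 h before readout; 0% = vehicle DMSO and 100% = killing by high DMSO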); settings: CRL2098 osteosarcoma cells, drug combinations, stronger effect = higher value
# [18] = HD-MB03 medulloblastoma cell growth inhibition, synergistic combos for chromothripsis tumors, BGB or cisplatin IC20 combos (AID 1671455; in the data active = inhibition above about 83%;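 also: 0% = vehicle DMSO and 100% = high DMSO as cytotoxic control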); settings: HD-MB03 medulloblastoma cells, stronger effect = higher value
# [19] = stronger effect = lower value, cell number ratio, induced over uninduced
# [20] = measured here: relative caspase fold change +Dox/-Dox
# [21] = measured here: total cells with miR-34 induction, stronger effect = lower value
# [22] = measured here: total cells without miR-34 induction
# [23] = MELAS cybrid survival, CellTiter-Glo 48 h, stronger effect = higher value
# [24] = Rieske KO mouse fibroblast survival, CellTiter-Glo 72 h
# [25] = measured here: combination with BGB IC40, at 0.05 µM
# Chain of NAD(+) hydrolase SARM1 (Homo sapiens) (Q6SZW1 whole entry, looked up, the tested form may be a part): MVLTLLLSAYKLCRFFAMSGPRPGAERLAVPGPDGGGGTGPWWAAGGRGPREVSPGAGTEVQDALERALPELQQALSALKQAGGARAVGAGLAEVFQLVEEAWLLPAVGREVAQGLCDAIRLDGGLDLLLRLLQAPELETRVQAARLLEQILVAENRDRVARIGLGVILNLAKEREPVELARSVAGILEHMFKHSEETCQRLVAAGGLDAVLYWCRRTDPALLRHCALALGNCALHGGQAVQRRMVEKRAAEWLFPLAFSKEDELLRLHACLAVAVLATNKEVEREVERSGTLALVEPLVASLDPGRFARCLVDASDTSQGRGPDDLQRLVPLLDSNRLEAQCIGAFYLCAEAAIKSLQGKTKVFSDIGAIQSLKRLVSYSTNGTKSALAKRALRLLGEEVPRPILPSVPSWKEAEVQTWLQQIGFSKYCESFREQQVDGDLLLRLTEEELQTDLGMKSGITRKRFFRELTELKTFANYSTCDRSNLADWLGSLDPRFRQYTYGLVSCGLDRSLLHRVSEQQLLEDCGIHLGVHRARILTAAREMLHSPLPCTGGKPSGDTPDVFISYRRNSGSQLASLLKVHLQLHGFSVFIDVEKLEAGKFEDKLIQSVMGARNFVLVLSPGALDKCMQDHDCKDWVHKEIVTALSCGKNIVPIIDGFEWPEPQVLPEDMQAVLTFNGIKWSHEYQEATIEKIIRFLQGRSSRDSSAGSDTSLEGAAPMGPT
# Chain of Mitogen-activated protein kinase 7 (Homo sapiens) (Q13164 whole entry, looked up, the tested form may be a part): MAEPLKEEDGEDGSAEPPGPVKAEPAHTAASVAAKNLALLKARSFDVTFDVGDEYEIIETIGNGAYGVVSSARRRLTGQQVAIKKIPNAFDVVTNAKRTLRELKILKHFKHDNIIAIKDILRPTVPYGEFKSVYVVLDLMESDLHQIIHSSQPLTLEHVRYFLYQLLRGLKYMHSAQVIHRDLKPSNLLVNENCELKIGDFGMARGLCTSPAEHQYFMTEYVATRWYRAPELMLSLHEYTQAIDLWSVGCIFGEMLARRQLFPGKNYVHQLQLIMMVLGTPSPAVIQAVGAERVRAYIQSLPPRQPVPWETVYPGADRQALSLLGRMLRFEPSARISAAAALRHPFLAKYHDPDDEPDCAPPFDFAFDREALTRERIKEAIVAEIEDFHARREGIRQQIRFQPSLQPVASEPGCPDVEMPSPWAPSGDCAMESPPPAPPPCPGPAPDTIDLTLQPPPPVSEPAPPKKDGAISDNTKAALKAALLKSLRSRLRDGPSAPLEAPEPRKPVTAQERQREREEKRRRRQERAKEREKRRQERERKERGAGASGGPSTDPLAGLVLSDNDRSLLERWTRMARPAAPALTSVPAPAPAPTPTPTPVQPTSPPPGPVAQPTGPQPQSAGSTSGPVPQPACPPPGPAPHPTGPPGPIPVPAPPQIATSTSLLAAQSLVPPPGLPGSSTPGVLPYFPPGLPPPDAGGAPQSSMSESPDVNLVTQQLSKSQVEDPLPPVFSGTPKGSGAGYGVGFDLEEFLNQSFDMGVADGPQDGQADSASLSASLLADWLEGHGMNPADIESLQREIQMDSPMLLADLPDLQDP
smiles,measurement,setting,value
NC(=O)NO,outcome,[1],inactive
same,outcome,[2],inactive
same,outcome,[3],inactive
same,outcome,[4],inactive
same,fold change,[5]; [19],0.975 (inactive) and 0.894 (inactive) and 0.861 (inactive)
same,fold change,[5]; [20],1.12 and 0.968 and 1.05
same,cell count,[5]; [21],10300 and 8660 and 7880
same,cell count,[5]; [22],10600 and 9680 and 9160
same,outcome,[6],inactive
same,z-score,[7]; [23],-0.326 (inactive)
same,z-score,[7]; [24],0.485
same,viability,"[8]; at 0.000305 µM, OCI-C5x cells, with rucaparib 10 µM, 100% = cells with rucaparib alone",105% (inactive)
same,viability,"[8]; at 0.000305 µM, OCI-C5x cells, without rucaparib",113% (inactive)
same,viability,"[8]; at 0.000305 µM, OCI-P5x cells, with rucaparib 20 µM, 100% = cells with rucaparib alone",95.9% (active)
same,viability,"[8]; at 0.000305 µM, OCI-P5x cells, without rucaparib",97.6% (active)
same,viability,"[8]; at 0.00122 µM, OCI-C5x cells, with rucaparib 10 µM, 100% = cells with rucaparib alone",111% (inactive)
same,viability,"[8]; at 0.00122 µM, OCI-C5x cells, without rucaparib",112% (inactive)
same,viability,"[8]; at 0.00122 µM, OCI-P5x cells, with rucaparib 20 µM, 100% = cells with rucaparib alone",98.6% (active)
same,viability,"[8]; at 0.00122 µM, OCI-P5x cells, without rucaparib",102% (inactive)
same,viability,"[8]; at 0.00488 µM, OCI-C5x cells, with rucaparib 10 µM, 100% = cells with rucaparib alone",105% (inactive)
same,viability,"[8]; at 0.00488 µM, OCI-C5x cells, without rucaparib",104% (inactive)
same,viability,"[8]; at 0.00488 µM, OCI-P5x cells, with rucaparib 20 µM, 100% = cells with rucaparib alone",101% (inactive)
same,viability,"[8]; at 0.00488 µM, OCI-P5x cells, without rucaparib",109% (inactive)
same,viability,"[8]; at 0.0195 µM, OCI-C5x cells, with rucaparib 10 µM, 100% = cells with rucaparib alone",104% (inactive)
same,viability,"[8]; at 0.0195 µM, OCI-C5x cells, without rucaparib",115% (inactive)
same,viability,"[8]; at 0.0195 µM, OCI-P5x cells, with rucaparib 20 µM, 100% = cells with rucaparib alone",106% (inactive)
same,viability,"[8]; at 0.0195 µM, OCI-P5x cells, without rucaparib",109% (inactive)
same,viability,"[8]; at 0.0781 µM, OCI-C5x cells, with rucaparib 10 µM, 100% = cells with rucaparib alone",116% (inactive)
same,viability,"[8]; at 0.0781 µM, OCI-C5x cells, without rucaparib",106% (inactive)
same,viability,"[8]; at 0.0781 µM, OCI-P5x cells, with rucaparib 20 µM, 100% = cells with rucaparib alone",106% (inactive)
same,viability,"[8]; at 0.0781 µM, OCI-P5x cells, without rucaparib",116% (inactive)
same,viability,"[8]; at 0.313 µM, OCI-C5x cells, with rucaparib 10 µM, 100% = cells with rucaparib alone",109% (inactive)
same,viability,"[8]; at 0.313 µM, OCI-C5x cells, without rucaparib",114% (inactive)
same,viability,"[8]; at 0.313 µM, OCI-P5x cells, with rucaparib 20 µM, 100% = cells with rucaparib alone",103% (inactive)
same,viability,"[8]; at 0.313 µM, OCI-P5x cells, without rucaparib",110% (inactive)
same,viability,"[8]; at 1.25 µM, OCI-C5x cells, with rucaparib 10 µM, 100% = cells with rucaparib alone",102% (inactive)
same,viability,"[8]; at 1.25 µM, OCI-C5x cells, without rucaparib",116% (inactive)
same,viability,"[8]; at 1.25 µM, OCI-P5x cells, with rucaparib 20 µM, 100% = cells with rucaparib alone",96.8% (active)
same,viability,"[8]; at 1.25 µM, OCI-P5x cells, without rucaparib",110% (inactive)
same,viability,"[8]; at 5 µM, OCI-C5x cells, with rucaparib 10 µM, 100% = cells with rucaparib alone",105% (inactive)
same,viability,"[8]; at 5 µM, OCI-C5x cells, without rucaparib",114% (inactive)
same,viability,"[8]; at 5 µM, OCI-P5x cells, with rucaparib 20 µM, 100% = cells with rucaparib alone",109% (inactive)
same,viability,"[8]; at 5 µM, OCI-P5x cells, without rucaparib",111% (inactive)
same,remaining NAD,[9],10 nM (inactive)
same,luciferase signal,[10],44 AU (inactive)
same,z-score,[11],0.03 (inactive)
same,inhibition,"[12]; at 0.5 µM, stronger effect = higher value",-32.5% (inactive)
same,inhibition,"[12]; measured here: combination with BGB IC20, at 0.005 µM",-13.7%
same,inhibition,"[12]; measured here: combination with BGB IC40, at 0.005 µM",33.3%
same,inhibition,[12]; [25],-4.05%
same,inhibition,"[12]; measured here: combination with cisplatin, at 0.5 µM, stronger effect = higher value",-74.7%
same,inhibition,"[12]; measured here: combination with cisplatin, at 5 µM, stronger effect = higher value",7.33%
same,inhibition,"[13]; BGB combo, at 5 µM",4.14%
same,inhibition,[13]; at 0.5 µM,-0.11% (inactive)
same,inhibition,"[13]; cisplatin combo, at 5 µM",7.9%
same,inhibition,"[13]; measured here: with BGB IC20 combination, at 0.5 µM",1.89%
same,inhibition,"[13]; measured here: with cisplatin IC20 combination, at 0.5 µM",-0.484%
same,inhibition,"[13]; single agent, at 5 µM",3.76%
same,inhibition,"[14]; BGB IC20 combo, at 0.005 µM",-9.77%
same,inhibition,"[14]; BGB IC40 combo, at 0.005 µM",-3.4%
same,inhibition,"[14]; BGB IC40 combo, at 0.05 µM",-15.1%
same,inhibition,[14]; at 0.5 µM,-0.36% (inactive)
same,inhibition,"[14]; cisplatin combo, at 0.05 µM",-15.1%
same,inhibition,"[14]; cisplatin combo, at 0.5 µM",-15.2%
same,inhibition,"[14]; cisplatin combo, at 5 µM",-5.34%
same,inhibition,"[14]; measured here: 5 uM single agent, at 5 µM",-13.7%
same,inhibition,[15]; at 0.5 µM,-11.7% (inactive)
same,inhibition,[15]; [25],-14.3%
same,inhibition,"[15]; measured here: combination with cisplatin, at 0.5 µM",23.3%
same,inhibition,"[15]; measured here: combination with cisplatin, at 5 µM",27.3%
same,inhibition,[16]; at 0.5 µM,4.31% (inactive)
same,inhibition,"[16]; measured here: with BGB IC20, at 0.5 µM",-11.6%
same,inhibition,"[16]; measured here: with BGB IC20, at 5 µM",7.32%
same,inhibition,"[16]; measured here: with cisplatin IC20, at 0.5 µM",-0.499%
same,inhibition,"[16]; measured here: with cisplatin IC20, at 5 µM",13.2%
same,inhibition,"[16]; single agent, at 5 µM",18.4%
same,inhibition,[17]; at 0.5 µM,-5.49% (inactive)
same,inhibition,"[17]; measured here: combination with BGB at IC20, at 0.5 µM",-9.56%
same,inhibition,"[17]; measured here: combination with cisplatin at IC20, at 0.5 µM",4.43%
same,inhibition,[18]; at 0.5 µM,-4.93% (inactive)
same,inhibition,"[18]; measured here: combo with BGB at IC20, at 0.5 µM",-2.45%
same,inhibition,"[18]; measured here: combo with cisplatin at IC20, at 0.5 µM",-8.29%
Cc1cc2cc3c(C)cc(=O)oc3c(C)c2o1,outcome,[1],inactive
same,outcome,[2],inactive
same,outcome,[3],inactive
same,outcome,[4],inactive
same,fold change,[5]; [19],0.952 (inactive) and 0.881 (inactive)
same,fold change,[5]; [20],1.2 and 2.5
same,cell count,[5]; [21],9030 and 10900
same,cell count,[5]; [22],9480 and 12400
same,z-score,[7]; [23],-0.707 (inactive)
same,z-score,[7]; [24],-0.528
same,remaining NAD,[9],10 nM (inactive)
same,luciferase signal,[10],104 AU (inactive)
O=c1oc2cc(O)ccc2s1,outcome,[1],inactive
same,outcome,[2],inactive
same,outcome,[3],inactive
same,outcome,[4],inactive
same,fold change,[5]; [19],0.941 (inactive)
same,fold change,[5]; [20],0.692
same,cell count,[5]; [21],8830
same,cell count,[5]; [22],9380
same,z-score,[7]; [23],-0.382 (inactive)
same,z-score,[7]; [24],0.46
same,remaining NAD,[9],10 nM (inactive)
same,luciferase signal,[10],56 AU (inactive)

# From PubChem BioAssay
